Assay outcomes: PubChem BioAssay, several laboratories
Bim-Mcl-1 = inhibitors of Bim peptide binding to Mcl-1, primary screen, biochemical, bead-based flow cytometry, multiplex; Induced myeloid leukemia cell differentiation protein Mcl-1 (Homo sapiens), Q07820; Bim peptide-Mcl-1 binding; inhibition, % at 10 µM; hit rate 0.1% among 190,000; in the data active means inhibition above about 40%;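 further: 0% = no compound tracer wells and 100% = peptide blocker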
Mcl1 Noxa PPI = Mcl-1/Noxa binding inhibitors, primary screen, biochemical, TR-FRET, 1536-well | TR-FRET Mcl-1/Noxa peptide binding, 2 h | hit rate 1.5% among 220,000 | Induced myeloid leukemia cell differentiation protein Mcl-1 (Homo sapiens), Q07820 | inhibition, % at 21.7 µM | AID 1022, 2008;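 active means compounds that cut the protein-peptide binding signal by more than 50% relative to plate controls in a single-dose test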;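 further: His-tagged Mcl-1 with rhodamine Noxa BH3 peptide and terbium anti-His antibody; 0% = Mcl-1 plus Noxa peptide wells and 100% = peptide-only wells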
Bcl-xL primary = inhibitors of human Bcl-xL, primary screen, biochemical, fluorescence polarization, HTS; GST-Bcl-xL / FITC-Bim BH3 peptide fluorescence polarization; inhibition, % at 10.9 µM; Bcl-2-like protein 1 (Homo sapiens), Q07817; AID 2129, 2009; hit rate 0.7% among 320,000;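 active means inhibition above the mean of all tested compounds plus 3 SD, cutoff set per campaign, cut at about 30% in these data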;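 further: 0% = DMSO wells and 100% = unlabeled Bim-BH3 peptide competitor; inhibitors lower millipolarization by displacing the labeled peptide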
Target sequence (Q07817 whole entry, looked up): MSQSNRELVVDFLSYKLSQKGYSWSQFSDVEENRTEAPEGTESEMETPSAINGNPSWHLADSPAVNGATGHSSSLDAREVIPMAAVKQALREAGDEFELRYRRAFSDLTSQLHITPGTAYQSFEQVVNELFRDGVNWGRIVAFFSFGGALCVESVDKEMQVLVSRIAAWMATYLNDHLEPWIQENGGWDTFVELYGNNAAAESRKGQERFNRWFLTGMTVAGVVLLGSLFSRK
Mcl1 Bid PPI = Mcl-1/Bid binding inhibitors, primary screen, biochemical, TR-FRET, 1536-well; TR-FRET Mcl-1/Bid-Dy647 peptide binding; inhibition, % at 21.7 µM; hit rate 0.97% among 220,000;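 active means compounds that cut the binding signal by more than half at the single screening dose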;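 further: His-tagged Mcl-1 with europium anti-His antibody binding Bid BH3 peptide; 0% = Mcl-1 plus peptide wells and 100% = peptide-only wells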
MCL1-BIM inh = inhibitors of MCL1 binding to BIM-BH3, primary screen, biochemical, fluorescence polarization; Induced myeloid leukemia cell differentiation protein Mcl-1 (Homo sapiens), Q07820; GST-MCL1 / FITC-Bim-BH3 fluorescence polarization; inhibition, % at 10.9 µM; hit rate 0.68% among 320,000;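 active means inhibition above the mean inhibition of all tested compounds plus 3 SD, set per campaign, cut at about 40% in these data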;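 further: 0% = DMSO wells and 100% = unlabeled Bim-BH3 peptide control; higher means more loss of mP so more displacement of Bim peptide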
GLD-1 TGE inh = GLD-1/TGE RNA complex disruptors, primary screen, biochemical, fluorescence polarization; Female germline-specific tumor suppressor gld-1 (Caenorhabditis elegans), Q17339; purified GLD-1 + fluorescein TGE RNA; inhibition, % at 5.96 µM; hit rate 0.44% among 320,000; AID 2280, 2010;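 active means percent inhibition above a per-plate cutoff, the plate mean of test compounds plus 3 SD, cut at about 30% in these data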;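 further: 0% = DMSO wells with GLD-1 and probe and 100% = wells lacking GLD-1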
Target sequence (Q17339 whole entry, looked up): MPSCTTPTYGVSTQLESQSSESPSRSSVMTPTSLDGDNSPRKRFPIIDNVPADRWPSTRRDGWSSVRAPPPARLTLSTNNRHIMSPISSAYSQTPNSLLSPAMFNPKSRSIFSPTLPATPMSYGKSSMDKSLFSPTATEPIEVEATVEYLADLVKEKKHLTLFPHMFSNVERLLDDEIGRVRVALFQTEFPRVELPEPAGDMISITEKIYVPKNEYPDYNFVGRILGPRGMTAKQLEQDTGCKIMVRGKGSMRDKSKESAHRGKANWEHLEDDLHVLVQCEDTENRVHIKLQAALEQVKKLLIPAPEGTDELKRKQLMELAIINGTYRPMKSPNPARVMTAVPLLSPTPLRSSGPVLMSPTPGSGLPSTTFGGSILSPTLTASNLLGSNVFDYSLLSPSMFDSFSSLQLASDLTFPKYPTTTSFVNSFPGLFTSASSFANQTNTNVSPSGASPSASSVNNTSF
* hit, by the source's call. Most compounds without a hit are left out; they make up all but 2.3% or so of the library.

For CSCCC(NC(=O)c1ccccc1)C(=O)Nc1ccc(NC(C)=O)cc1 (centres undefined) the results were Bim-Mcl-1 0, Mcl1 Noxa PPI 4, Bcl-xL primary 6, Mcl1 Bid PPI -54, MCL1-BIM inh 4 and GLD-1 TGE inh 0.
For Cc1ncc(CO)c(/C=N/NC(=S)Nc2ccc(Cl)c(Cl)c2)c1O the results were Bim-Mcl-1 -1, Mcl1 Noxa PPI 71*, Bcl-xL primary 1, Mcl1 Bid PPI -61, MCL1-BIM inh -17 and GLD-1 TGE inh 2.
FC(F)(F)c1ccc(/C=N/n2c(C3CCCCC3)n[nH]c2=S)cc1 was read as Bcl-xL primary -2, MCL1-BIM inh -25 and GLD-1 TGE inh 8.
Screening O=C(COC(=O)C1CC1)Nc1ccc(Cl)cn1 returned Bcl-xL primary 9, MCL1-BIM inh 15 and GLD-1 TGE inh 3.
Screening CCCCNC(=O)Nc1nnc(-c2ccccc2)o1 returned Bim-Mcl-1 2, Mcl1 Noxa PPI 10, Bcl-xL primary 2, Mcl1 Bid PPI 59*, MCL1-BIM inh 8 and GLD-1 TGE inh 2.
`Cc1c(CN2CCCCC2)c(O)n(CCCO)c(=O)c1C#N` gave Bim-Mcl-1 0, Mcl1 Noxa PPI 29, Bcl-xL primary 35*, Mcl1 Bid PPI -6, MCL1-BIM inh 35 and GLD-1 TGE inh 27.
COc1ccc(-n2cc(-c3ccccc3)[nH]c2=S)cc1 was read as Bim-Mcl-1 -16, Mcl1 Noxa PPI 11, Bcl-xL primary -1, Mcl1 Bid PPI -102, MCL1-BIM inh -5 and GLD-1 TGE inh 3.
Screening O=C(CN1C(=O)NC2(CCCCCCC2)C1=O)N1CCc2ccccc2C1 returned Bim-Mcl-1 0, Mcl1 Noxa PPI 3, Bcl-xL primary 3, Mcl1 Bid PPI -4, MCL1-BIM inh -4 and GLD-1 TGE inh 2.
For O=C1c2ccccc2C(=O)N1c1cccc(-c2csc(Nc3ccc4c(c3)OCO4)n2)c1 the results were Bim-Mcl-1 1, Mcl1 Noxa PPI 62*, Bcl-xL primary 27, Mcl1 Bid PPI 38, MCL1-BIM inh 53* and GLD-1 TGE inh 11.
Cc1cccc(C)c1NC(=O)CSc1nc(COc2ccccc2)nc2ccccc12 was read as Bim-Mcl-1 10, Mcl1 Noxa PPI 0, Bcl-xL primary 1, Mcl1 Bid PPI 59*, MCL1-BIM inh 28 and GLD-1 TGE inh 0.
Cc1c(C=O)c(Cl)n(C)c(=O)c1C#N was read as Bim-Mcl-1 0, Mcl1 Noxa PPI 55*, Bcl-xL primary 37*, Mcl1 Bid PPI -6, MCL1-BIM inh 36 and GLD-1 TGE inh 21.
Cc1ccc2c(c1)c1ccc3c(c1n2C)C(=O)C=CC3=O was read as Mcl1 Noxa PPI 108* and Mcl1 Bid PPI 23.
For Cc1sc(NC(=O)CN(Cc2ccccc2)C(=O)C2CC2)c(C(N)=O)c1C the results were Bim-Mcl-1 -5, Mcl1 Noxa PPI -8, Bcl-xL primary 0, Mcl1 Bid PPI -58, MCL1-BIM inh 1 and GLD-1 TGE inh -6.
For COc1ccc2cc(/C=C/C(=O)N3CCN(CC(=O)N4CCCCCC4)CC3)ccc2c1 the results were Bcl-xL primary 3, MCL1-BIM inh 1 and GLD-1 TGE inh 2.
`Cc1nnc(SCc2ccc(CSc3nnc(C)c(=O)[nH]3)cc2)[nH]c1=O` gave Bim-Mcl-1 -5, Mcl1 Noxa PPI 18, Bcl-xL primary 12, Mcl1 Bid PPI -40, MCL1-BIM inh 0 and GLD-1 TGE inh 9.
Cc1cccc2cc(/C=N/NC(=O)c3ccccc3O)c(Cl)nc12 was read as Bim-Mcl-1 -3, Mcl1 Noxa PPI 83*, Bcl-xL primary -3, Mcl1 Bid PPI 28, MCL1-BIM inh 2 and GLD-1 TGE inh 7.
CC(=O)c1ccc(NC(=O)NNS(=O)(=O)c2ccc([N+](=O)[O-])cc2)cc1 was read as Bcl-xL primary 2, MCL1-BIM inh -3 and GLD-1 TGE inh 3.
Screening Cc1ccc(Nc2nc(-c3sc(NC(=O)c4cccc(Cl)c4)nc3C)cs2)cc1 returned Bim-Mcl-1 -4, Mcl1 Noxa PPI 30, Bcl-xL primary -10, Mcl1 Bid PPI -55, MCL1-BIM inh -17 and GLD-1 TGE inh -9.
COc1ccc(CCNc2nc(-c3sc(C)nc3C)cs2)cc1OC was read as Bim-Mcl-1 0, Mcl1 Noxa PPI 60*, Bcl-xL primary -5, Mcl1 Bid PPI 73*, MCL1-BIM inh -5 and GLD-1 TGE inh 1.
`COc1ccc(NC(=O)CSc2nnc(N)s2)cc1` gave Bim-Mcl-1 1, Mcl1 Noxa PPI -12, Bcl-xL primary 7, Mcl1 Bid PPI -43, MCL1-BIM inh 0 and GLD-1 TGE inh -3.
`C(=C\c1ccco1)/c1ccc2ccccc2n1` gave Mcl1 Noxa PPI 74*, Bcl-xL primary 15, Mcl1 Bid PPI -87, MCL1-BIM inh 18 and GLD-1 TGE inh 5.
Screening CCOc1cc(/C=C2\SC(=S)N(C(C(=O)O)c3ccccc3)C2=O)ccc1O (centres undefined) returned Mcl1 Noxa PPI 51*, Bcl-xL primary -15, Mcl1 Bid PPI 51*, MCL1-BIM inh -22 and GLD-1 TGE inh -54.
For O=C1OCc2cccc([N+](=O)[O-])c21 the results were Bim-Mcl-1 -1, Mcl1 Noxa PPI 0, Bcl-xL primary 0, Mcl1 Bid PPI 3, MCL1-BIM inh 0 and GLD-1 TGE inh 7.
For NNC(=O)[C@H](Cc1ccccc1)NC(=O)NCCc1ccccc1 the results were Bcl-xL primary -1, MCL1-BIM inh 4 and GLD-1 TGE inh 12.
Screening N=c1oc2cc(O)ccc2cc1C(=O)Nc1nc2ccccc2s1 returned Bim-Mcl-1 0, Mcl1 Noxa PPI 100*, Bcl-xL primary 0, Mcl1 Bid PPI 72*, MCL1-BIM inh -24 and GLD-1 TGE inh -30.
`CC(C)n1nc(C(=O)NNC(=O)c2ccc(OC(F)F)cc2)c2ccccc2c1=O` gave Bcl-xL primary 0, MCL1-BIM inh -2 and GLD-1 TGE inh -2.
For Cn1c(N)c(C#N)c2c(c1=S)CSC(C)(C)C2 the results were Bim-Mcl-1 3, Mcl1 Noxa PPI 20, Bcl-xL primary 16, Mcl1 Bid PPI -59, MCL1-BIM inh 13 and GLD-1 TGE inh 8.
For O=C(Nc1n[nH]c(C(F)(F)F)n1)C1CC1 the results were Bim-Mcl-1 43*, Mcl1 Noxa PPI 4, Bcl-xL primary -1, Mcl1 Bid PPI -4, MCL1-BIM inh 5 and GLD-1 TGE inh 6.
Screening O=C(Nc1ccc(CCC(=O)N2CCCC2)cc1)c1ncn[nH]1 returned Bim-Mcl-1 -4, Mcl1 Noxa PPI 22, Bcl-xL primary 6, Mcl1 Bid PPI 96*, MCL1-BIM inh 9 and GLD-1 TGE inh 2.
CCOC(=O)c1c(NC(C)=O)sc(/C(C)=N/Nc2ccc(C(=O)O)cc2)c1C was read as Bcl-xL primary 8, MCL1-BIM inh -3 and GLD-1 TGE inh 7.
